# Measured values as given in ChEMBL document CHEMBL1961873, “Compounds: GSK PKIS; Assays: Nanosyn kinase panel” (2012).
# Columns and labels:
# [1] = biological target: Serine/threonine-protein kinase MARK2 (Homo sapiens) (UniProt Q7KZI7); details: at 1 µM
# [2] = biological target: PAS domain-containing serine/threonine-protein kinase (Homo sapiens) (UniProt Q96RG2); details: at 0.1 µM
# [3] = biological target: PAS domain-containing serine/threonine-protein kinase (Homo sapiens) (UniProt Q96RG2); details: at 1 µM
# [4] = biological target: Phosphorylase b kinase gamma catalytic chain, skeletal muscle/heart isoform (Homo sapiens) (UniProt Q16816); details: at 0.1 µM
# [5] = biological target: Phosphorylase b kinase gamma catalytic chain, skeletal muscle/heart isoform (Homo sapiens) (UniProt Q16816); details: at 1 µM
# [6] = biological target: T1, Phosphorylase b kinase gamma catalytic chain, liver/testis isoform (Homo sapiens) (UniProt P15735); details: at 0.1 µM
# T1 sequence (whole entry): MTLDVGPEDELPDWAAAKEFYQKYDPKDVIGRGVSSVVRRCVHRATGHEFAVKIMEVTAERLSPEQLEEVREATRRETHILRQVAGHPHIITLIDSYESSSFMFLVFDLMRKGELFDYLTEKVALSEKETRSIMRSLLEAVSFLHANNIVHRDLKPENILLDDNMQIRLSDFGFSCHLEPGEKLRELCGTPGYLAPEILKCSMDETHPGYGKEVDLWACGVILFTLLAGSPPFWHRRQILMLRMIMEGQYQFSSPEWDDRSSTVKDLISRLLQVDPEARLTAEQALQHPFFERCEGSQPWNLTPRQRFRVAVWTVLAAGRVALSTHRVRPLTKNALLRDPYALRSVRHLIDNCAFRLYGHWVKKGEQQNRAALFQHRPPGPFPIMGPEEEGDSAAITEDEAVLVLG
# [7] = biological target: T1, Phosphorylase b kinase gamma catalytic chain, liver/testis isoform (Homo sapiens); details: at 1 µM
# [8] = biological target: Serine/threonine-protein kinase pim-1 (Homo sapiens) (UniProt P11309); details: at 0.1 µM
# Sequence of Serine/threonine-protein kinase pim-1 (Homo sapiens) (P11309 whole entry, looked up): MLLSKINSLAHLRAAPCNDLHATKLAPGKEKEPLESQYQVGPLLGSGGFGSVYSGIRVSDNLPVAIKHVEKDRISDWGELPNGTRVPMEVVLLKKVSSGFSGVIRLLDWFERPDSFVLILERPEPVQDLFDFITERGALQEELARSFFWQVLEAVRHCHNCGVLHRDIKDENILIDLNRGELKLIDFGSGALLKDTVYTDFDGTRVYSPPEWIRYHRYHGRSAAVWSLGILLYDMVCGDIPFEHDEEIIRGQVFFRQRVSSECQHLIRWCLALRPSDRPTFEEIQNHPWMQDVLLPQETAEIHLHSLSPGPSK
# [9] = biological target: Serine/threonine-protein kinase pim-1 (Homo sapiens) (UniProt P11309); details: at 1 µM
# [10] = biological target: Serine/threonine-protein kinase pim-2 (Homo sapiens) (UniProt Q9P1W9); details: at 0.1 µM
# Sequence of Serine/threonine-protein kinase pim-2 (Homo sapiens) (Q9P1W9 whole entry, looked up): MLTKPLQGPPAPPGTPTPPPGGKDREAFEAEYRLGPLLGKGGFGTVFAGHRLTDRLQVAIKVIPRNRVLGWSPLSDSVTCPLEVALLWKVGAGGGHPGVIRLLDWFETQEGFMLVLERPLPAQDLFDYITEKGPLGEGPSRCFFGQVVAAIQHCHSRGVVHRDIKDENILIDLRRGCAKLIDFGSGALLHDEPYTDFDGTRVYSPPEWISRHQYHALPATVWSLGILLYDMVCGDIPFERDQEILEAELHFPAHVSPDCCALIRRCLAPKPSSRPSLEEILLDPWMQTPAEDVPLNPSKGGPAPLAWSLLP
# [11] = biological target: Serine/threonine-protein kinase pim-2 (Homo sapiens) (UniProt Q9P1W9); details: at 1 µM
# [12] = biological target: Serine/threonine-protein kinase pim-3 (Homo sapiens) (UniProt Q86V86); details: at 0.1 µM
# [13] = biological target: Serine/threonine-protein kinase pim-3 (Homo sapiens) (UniProt Q86V86); details: at 1 µM
# [14] = biological target: T2, MAP kinase-activated protein kinase 5 (Homo sapiens) (UniProt Q8IW41); details: at 0.1 µM
# T2 sequence (whole entry): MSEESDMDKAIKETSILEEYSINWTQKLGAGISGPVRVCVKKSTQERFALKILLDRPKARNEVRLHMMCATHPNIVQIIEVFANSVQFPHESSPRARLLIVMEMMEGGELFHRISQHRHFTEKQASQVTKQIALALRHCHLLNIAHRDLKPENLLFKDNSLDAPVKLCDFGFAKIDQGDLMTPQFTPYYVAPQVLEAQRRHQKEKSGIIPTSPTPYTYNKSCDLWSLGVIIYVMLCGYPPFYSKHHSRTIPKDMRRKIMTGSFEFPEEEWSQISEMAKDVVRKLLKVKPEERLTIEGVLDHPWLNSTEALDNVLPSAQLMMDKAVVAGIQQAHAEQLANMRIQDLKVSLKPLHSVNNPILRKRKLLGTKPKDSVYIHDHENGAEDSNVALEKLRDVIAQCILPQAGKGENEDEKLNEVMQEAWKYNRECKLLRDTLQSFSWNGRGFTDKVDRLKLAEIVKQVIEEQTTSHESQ
# [15] = biological target: T2, MAP kinase-activated protein kinase 5 (Homo sapiens); details: at 1 µM
# [16] = biological target: Serine/threonine-protein kinase SIK1 (Homo sapiens) (UniProt P57059); details: at 0.1 µM
# Sequence of Serine/threonine-protein kinase SIK1 (Homo sapiens) (P57059 whole entry): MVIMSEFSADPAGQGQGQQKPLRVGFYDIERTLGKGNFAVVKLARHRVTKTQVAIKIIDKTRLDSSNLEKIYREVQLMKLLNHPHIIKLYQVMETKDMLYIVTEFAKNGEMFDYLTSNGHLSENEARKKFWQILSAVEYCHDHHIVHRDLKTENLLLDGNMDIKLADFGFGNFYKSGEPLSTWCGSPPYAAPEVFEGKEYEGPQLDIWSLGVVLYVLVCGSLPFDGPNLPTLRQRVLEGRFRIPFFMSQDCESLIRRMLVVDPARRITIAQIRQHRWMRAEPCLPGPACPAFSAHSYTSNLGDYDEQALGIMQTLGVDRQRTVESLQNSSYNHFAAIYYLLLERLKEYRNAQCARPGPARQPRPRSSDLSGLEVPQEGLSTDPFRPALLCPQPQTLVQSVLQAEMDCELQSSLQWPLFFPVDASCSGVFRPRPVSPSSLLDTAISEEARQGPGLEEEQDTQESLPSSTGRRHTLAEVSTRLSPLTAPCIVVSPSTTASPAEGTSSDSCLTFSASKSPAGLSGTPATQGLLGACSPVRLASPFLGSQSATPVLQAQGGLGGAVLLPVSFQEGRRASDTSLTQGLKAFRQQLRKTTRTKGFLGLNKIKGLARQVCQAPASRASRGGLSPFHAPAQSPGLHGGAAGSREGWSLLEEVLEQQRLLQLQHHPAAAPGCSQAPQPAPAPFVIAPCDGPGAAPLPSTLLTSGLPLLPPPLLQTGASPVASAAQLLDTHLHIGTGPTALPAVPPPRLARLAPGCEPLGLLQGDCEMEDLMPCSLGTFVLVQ
# [17] = biological target: Serine/threonine-protein kinase SIK1 (Homo sapiens) (UniProt P57059); details: at 1 µM
# [18] = biological target: Serine/threonine-protein kinase SIK2 (Homo sapiens) (UniProt Q9H0K1); details: at 0.1 µM
# Sequence of Serine/threonine-protein kinase SIK2 (Homo sapiens) (Q9H0K1 whole entry, looked up): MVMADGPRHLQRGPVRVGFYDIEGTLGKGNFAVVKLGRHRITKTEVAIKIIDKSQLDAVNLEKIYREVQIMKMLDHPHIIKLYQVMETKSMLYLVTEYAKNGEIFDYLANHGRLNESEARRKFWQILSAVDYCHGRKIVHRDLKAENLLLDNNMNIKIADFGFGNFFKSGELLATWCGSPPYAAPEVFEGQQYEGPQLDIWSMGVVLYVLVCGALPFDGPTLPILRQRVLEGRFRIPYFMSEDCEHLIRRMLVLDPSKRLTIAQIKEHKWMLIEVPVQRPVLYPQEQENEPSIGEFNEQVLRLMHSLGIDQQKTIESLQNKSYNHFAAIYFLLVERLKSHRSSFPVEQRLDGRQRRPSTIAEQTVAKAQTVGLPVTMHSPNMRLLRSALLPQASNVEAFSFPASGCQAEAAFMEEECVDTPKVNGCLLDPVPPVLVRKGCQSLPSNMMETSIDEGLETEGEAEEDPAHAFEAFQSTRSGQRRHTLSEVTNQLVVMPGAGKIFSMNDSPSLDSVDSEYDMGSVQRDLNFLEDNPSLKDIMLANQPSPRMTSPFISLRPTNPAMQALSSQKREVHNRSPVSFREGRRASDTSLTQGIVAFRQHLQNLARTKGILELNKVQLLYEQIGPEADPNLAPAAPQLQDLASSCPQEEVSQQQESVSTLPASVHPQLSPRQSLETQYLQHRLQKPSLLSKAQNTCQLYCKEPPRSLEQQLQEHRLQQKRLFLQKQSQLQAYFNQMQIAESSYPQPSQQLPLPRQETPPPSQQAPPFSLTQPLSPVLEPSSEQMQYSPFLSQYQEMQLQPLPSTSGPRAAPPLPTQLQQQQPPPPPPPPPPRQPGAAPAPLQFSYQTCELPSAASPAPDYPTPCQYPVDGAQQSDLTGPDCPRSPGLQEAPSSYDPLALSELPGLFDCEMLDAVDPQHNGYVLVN
# [19] = biological target: Serine/threonine-protein kinase SIK2 (Homo sapiens) (UniProt Q9H0K1); details: at 1 µM
# [20] = biological target: T3, Serine/threonine-protein kinase TBK1 (Homo sapiens) (UniProt Q9UHD2); details: at 0.1 µM;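 also: values are the mean TBK1 inhibition, taken from the GSK PKIS screening data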
# T3 sequence (whole entry): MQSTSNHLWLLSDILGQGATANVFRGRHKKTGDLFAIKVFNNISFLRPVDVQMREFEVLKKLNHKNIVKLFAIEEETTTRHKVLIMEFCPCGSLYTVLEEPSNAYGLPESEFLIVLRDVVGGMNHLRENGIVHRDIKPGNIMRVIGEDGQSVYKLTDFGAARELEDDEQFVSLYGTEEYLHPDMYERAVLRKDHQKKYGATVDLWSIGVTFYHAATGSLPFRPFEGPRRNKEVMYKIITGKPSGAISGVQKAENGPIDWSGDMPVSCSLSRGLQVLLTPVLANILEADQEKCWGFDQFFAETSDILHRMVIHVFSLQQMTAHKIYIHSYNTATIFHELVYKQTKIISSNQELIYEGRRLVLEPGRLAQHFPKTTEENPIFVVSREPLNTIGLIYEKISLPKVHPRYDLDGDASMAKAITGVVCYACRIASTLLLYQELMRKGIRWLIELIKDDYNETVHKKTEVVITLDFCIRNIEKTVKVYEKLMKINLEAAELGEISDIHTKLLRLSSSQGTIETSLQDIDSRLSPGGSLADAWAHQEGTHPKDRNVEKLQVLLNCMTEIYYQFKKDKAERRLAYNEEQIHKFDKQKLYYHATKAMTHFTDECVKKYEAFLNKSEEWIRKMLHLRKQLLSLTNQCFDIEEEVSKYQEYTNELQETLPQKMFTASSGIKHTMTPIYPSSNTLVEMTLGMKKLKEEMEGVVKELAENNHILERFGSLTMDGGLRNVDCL
# Sequence of Serine/threonine-protein kinase MARK2 (Homo sapiens) (Q7KZI7 whole entry, the tested form may be a part): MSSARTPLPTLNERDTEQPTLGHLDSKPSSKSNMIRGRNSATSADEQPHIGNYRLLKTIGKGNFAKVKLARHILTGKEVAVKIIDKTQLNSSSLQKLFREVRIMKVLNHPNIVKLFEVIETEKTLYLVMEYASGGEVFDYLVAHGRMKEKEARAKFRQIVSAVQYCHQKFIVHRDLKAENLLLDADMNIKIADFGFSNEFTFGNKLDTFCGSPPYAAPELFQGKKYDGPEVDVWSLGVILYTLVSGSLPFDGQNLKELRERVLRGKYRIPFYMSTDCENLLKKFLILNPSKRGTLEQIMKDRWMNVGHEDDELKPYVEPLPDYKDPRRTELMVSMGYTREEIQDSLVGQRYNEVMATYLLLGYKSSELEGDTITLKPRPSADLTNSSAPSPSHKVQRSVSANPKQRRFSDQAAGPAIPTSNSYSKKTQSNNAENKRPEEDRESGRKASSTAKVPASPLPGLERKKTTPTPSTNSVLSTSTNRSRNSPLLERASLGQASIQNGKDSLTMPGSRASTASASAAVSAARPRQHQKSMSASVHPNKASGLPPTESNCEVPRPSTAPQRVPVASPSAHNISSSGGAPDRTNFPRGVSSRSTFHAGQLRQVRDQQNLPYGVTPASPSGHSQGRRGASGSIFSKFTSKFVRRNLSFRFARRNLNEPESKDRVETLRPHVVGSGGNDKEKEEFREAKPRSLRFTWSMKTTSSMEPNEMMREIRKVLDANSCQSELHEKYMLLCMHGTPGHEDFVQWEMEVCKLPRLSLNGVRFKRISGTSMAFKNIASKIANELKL
# Sequence of PAS domain-containing serine/threonine-protein kinase (Homo sapiens) (Q96RG2 whole entry, the tested form may be a part, canonical isoform): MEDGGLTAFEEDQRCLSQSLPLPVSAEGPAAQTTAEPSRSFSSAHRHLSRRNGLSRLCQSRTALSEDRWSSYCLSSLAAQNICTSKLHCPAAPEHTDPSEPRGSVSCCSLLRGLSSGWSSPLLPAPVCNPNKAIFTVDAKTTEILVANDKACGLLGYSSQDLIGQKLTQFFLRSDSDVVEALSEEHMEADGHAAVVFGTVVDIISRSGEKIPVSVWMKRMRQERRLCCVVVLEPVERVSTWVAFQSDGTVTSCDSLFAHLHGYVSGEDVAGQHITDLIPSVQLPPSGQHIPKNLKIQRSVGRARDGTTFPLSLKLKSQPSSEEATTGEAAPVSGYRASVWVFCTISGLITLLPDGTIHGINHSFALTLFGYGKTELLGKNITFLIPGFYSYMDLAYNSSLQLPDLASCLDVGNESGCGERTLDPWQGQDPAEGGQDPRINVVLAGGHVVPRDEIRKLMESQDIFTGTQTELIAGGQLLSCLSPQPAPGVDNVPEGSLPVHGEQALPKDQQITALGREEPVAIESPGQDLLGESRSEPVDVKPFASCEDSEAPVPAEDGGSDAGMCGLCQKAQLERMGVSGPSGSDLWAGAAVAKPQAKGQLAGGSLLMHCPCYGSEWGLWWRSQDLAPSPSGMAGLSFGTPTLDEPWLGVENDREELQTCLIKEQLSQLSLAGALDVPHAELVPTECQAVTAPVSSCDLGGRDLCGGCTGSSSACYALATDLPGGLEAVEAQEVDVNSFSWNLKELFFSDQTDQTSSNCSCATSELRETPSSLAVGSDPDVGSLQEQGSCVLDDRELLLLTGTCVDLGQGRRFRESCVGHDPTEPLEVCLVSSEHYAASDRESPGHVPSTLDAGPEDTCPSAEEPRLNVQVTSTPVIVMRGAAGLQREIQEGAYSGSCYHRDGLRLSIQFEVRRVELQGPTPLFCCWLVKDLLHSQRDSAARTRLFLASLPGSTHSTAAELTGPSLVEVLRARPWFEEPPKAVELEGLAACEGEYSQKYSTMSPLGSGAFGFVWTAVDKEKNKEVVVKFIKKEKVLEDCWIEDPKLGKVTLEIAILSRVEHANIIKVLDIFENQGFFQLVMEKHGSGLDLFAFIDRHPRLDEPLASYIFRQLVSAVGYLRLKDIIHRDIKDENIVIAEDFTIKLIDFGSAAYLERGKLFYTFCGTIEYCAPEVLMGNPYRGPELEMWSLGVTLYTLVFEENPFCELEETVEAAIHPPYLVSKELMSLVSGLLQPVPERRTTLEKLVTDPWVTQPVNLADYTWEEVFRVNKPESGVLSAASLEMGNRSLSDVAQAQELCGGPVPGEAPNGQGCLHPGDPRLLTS
SMILES,inhibition [1],inhibition [2],inhibition [3],inhibition [4],inhibition [5],inhibition [6],inhibition [7],inhibition [8],inhibition [9],inhibition [10],inhibition [11],inhibition [12],inhibition [13],inhibition [14],inhibition [15],inhibition [16],inhibition [17],inhibition [18],inhibition [19],inhibition [20]
OCc1ccc(-c2nc(-c3ccccn3)c(-c3ccc4c(c3)OCO4)[nH]2)cc1,2.05%,0.83%,-1.14%,2.77%,-6%,5.91%,2.21%,0.78%,0.98%,0.72%,1.41%,-1.14%,-3.44%,1.17%,-0.12%,9%,5.84%,8.76%,7.48%,2.36%
Cc1ccc(C(=O)NC2CC2)cc1-c1ccc2[nH]ncc2c1,5.77%,1.24%,1.27%,-0.37%,1.36%,-5.73%,-5.52%,1.72%,4.32%,0.52%,0.98%,1.05%,4.89%,-1.55%,-1.4%,-8.63%,-5.39%,-3.95%,-7.9%,-3.58%
CC(C)c1ccc2c(c1)NC(=O)/C2=N/Nc1ccc(S(N)(=O)=O)cc1,-0.8%,1.25%,0.24%,-0.83%,1.14%,0.03%,0.32%,0.27%,-0.22%,-0.21%,1.32%,2.03%,3.02%,0.46%,0.35%,1.04%,7.02%,2.29%,2.16%,-1%
Cc1nc(-c2ccccc2)n2nc(NCCCN3CCOCC3)ncc12,0.71%,0.65%,-0.06%,0.52%,4.26%,3.22%,3.98%,-0.82%,0.37%,0.19%,0.05%,-0.2%,1.5%,0.74%,0.74%,3.53%,5.24%,-0.49%,4.81%,1.18%
Oc1cccc(-c2nc(-c3ccccc3)[nH]c2-c2ccncc2)c1,0.43%,0.7%,0.32%,4.05%,3.93%,5.23%,4.95%,0.8%,2.57%,-0.34%,0.33%,-1.73%,1.72%,1.55%,1.19%,8.44%,11.6%,4.34%,10.2%,1.64%
[O-][S+]1CCN(Cc2ccc(-c3ccc4ncnc(Nc5ccc(OCc6ccccc6)c(Cl)c5)c4c3)o2)CC1,2.27%,0.68%,-0.53%,3.63%,3.41%,2.31%,-0.04%,0.56%,1.25%,0.46%,0.25%,0.7%,1.32%,0.67%,0.37%,0.43%,7.59%,1.44%,5.75%,0.91%
Nc1nccc(-c2c(-c3ccc(F)cc3)ncn2CCCN2CCOCC2)n1,1.26%,-0.18%,0.84%,5.3%,5.42%,3.78%,4.82%,1.45%,0.82%,0.76%,1.68%,2.11%,1.36%,1.45%,4.08%,2.84%,6.36%,7.84%,11.6%,0.96%
Cc1cc(O)cc(C)c1/C=C/c1cncc(C(=O)N(C)C)c1,1.77%,0.83%,-0.85%,3.09%,2.61%,2.55%,0.54%,1.21%,2.17%,0.03%,0.34%,-1.55%,-0.09%,0.59%,-0.52%,9.45%,29.4%,4.34%,4.27%,1.36%
Nc1nccc(-c2c(-c3ccc(F)cc3)nn3cc(C(F)(F)F)ccc23)n1,-0.77%,0.89%,0.42%,3.63%,3.94%,0.86%,0.54%,0.21%,-0.89%,-0.09%,0.77%,0.74%,0.92%,0.34%,0.16%,-0.43%,1.61%,-1.04%,-1.57%,-2.75%
CN1CCN(C(=O)c2ccc(NC(=O)Nc3ccc(N(C)c4ccnc(Nc5ccc(CS(C)(=O)=O)cc5)n4)cc3)cc2)CC1,8.38%,-0.3%,0.27%,-1.64%,1.5%,2.03%,3.05%,0.58%,-0.28%,-0.2%,-0.35%,0.13%,2.14%,1.17%,1.29%,3.16%,17.6%,-0.55%,17.4%,2.62%
CCCN1CCCC(c2ccc(Nc3nc(Nc4cc(F)ccc4C(N)=O)c4cc[nH]c4n3)c(OC)c2)C1 (stereo not given),40%,-0.3%,8.59%,51.2%,77.8%,26.9%,67.6%,11.7%,50.8%,0.9%,7.35%,4.99%,40.8%,5.81%,33.2%,6.07%,10.2%,2.41%,11%,4.22%
O=C(Nc1ccc(Oc2ccc3[nH]c(NC(=O)c4ccco4)nc3c2)cc1)Nc1cc(C(F)(F)F)ccc1F,0.83%,0.28%,0.06%,0.41%,8.29%,0.46%,-0.56%,0.14%,1.19%,-3.36%,-3.75%,0.09%,0.78%,-0.29%,-0.75%,4.18%,4.41%,-4.88%,0.5%,0.65%
